Hits are enriched below; roughly 21% of the tested compounds scored in any of these assays.
ClpP mod: qHTS Assay for Activators of ClpP; ATP-dependent Clp protease proteolytic subunit (Bacillus subtilis (strain 168)), P80244; purified B. subtilis ClpP, FRET peptide cleavage, 20 min; Potency, µM (doses to about 57.5 µM), without a hit: top-dose activity change, negative = active; 340,000 compounds, 1.9% hits; active = well fitted falling curve with a large enough effect; inconclusive = small, poorly fitted or top-dose-only effect; inactive = no such curve, though single readings can be large or run the other way; also: potency is read from the fitted curve at half-maximal effect; the source files actives as falling curves though it sought activators and does not explain the sign; nearly all actives have a fitted effect of over 65% in size
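Buffer: 100 mM Tris/HCl pH8, 100 mM KCl, 0.05% low protease BSA, 2.5% glycerol, 0.01% Tween-20. ClpP 10 microg/mL final; 20 min RT; delta FRET normalized to ADEP and DMSO controls.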
D3 ag: activates the human D3 dopamine receptor. 410,000 compounds, 0.58% hits. max activation, %. P35462. D3R DiscoveRx beta-arrestin cells, luminescence, 90 min. AID 652048; in the data active = max activation above about 30%; also: 0% is about no effect
Target sequence (P35462 whole entry, looked up): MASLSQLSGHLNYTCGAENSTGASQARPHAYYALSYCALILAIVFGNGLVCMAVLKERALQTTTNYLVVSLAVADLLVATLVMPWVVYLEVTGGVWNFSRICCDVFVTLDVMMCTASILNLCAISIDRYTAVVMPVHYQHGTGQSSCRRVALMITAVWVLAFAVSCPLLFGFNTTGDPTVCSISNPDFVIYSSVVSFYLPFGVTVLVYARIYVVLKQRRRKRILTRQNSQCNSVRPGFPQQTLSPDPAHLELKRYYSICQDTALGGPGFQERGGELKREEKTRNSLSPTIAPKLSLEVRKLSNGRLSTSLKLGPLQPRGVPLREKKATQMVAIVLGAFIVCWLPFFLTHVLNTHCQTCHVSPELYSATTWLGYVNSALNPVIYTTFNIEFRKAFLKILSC
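Agonist-mode cell screen: cells plated at 1500/well and incubated overnight at 37 °C, then exposed to library compounds for 90 min at 37 °C. Detection reagent was added for 30–60 min at room temperature, and luminescence was read.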
TDP1 cell CPT: growth inhibition of DT40 Tdp1-/-;hTDP1 cells with camptothecin (screen for TDP1 inhibitors); chicken DT40 Tdp1-/-;hTDP1 cells + 20 nM CPT, ATP luminescence, 48 h; Potency, µM (highest dose often 46.2 µM), for inactives: top-dose activity change, negative = growth inhibition, most hits filed as inhibitors; 420,000 compounds, 12% hits; also: potency is read from the fitted curve at half-maximal effect; % is scaled to controls: 0 for no effect and ±100 for the full control effect; nearly all actives have a fitted effect of over 55% in size
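Chicken DT40 Tdp1-/- cells complemented with human TDP1, 400 cells/well, exposed to compounds plus 20 nM camptothecin for at least 48 h at 37 C; viability read as ATP content by CellTiter-Glo luminescence.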
TDP1 cell noCPT: qHTS for Inhibitors of human tyrosyl-DNA phosphodiesterase 1 (TDP1): qHTS in cells in absence of CPT; AID 686978, 2013; DT40 Tdp1-/- hTDP1 cells, no CPT, ATP luminescence, 48 h; Potency, µM (doses to about 46.2 µM), without a hit: top-dose activity change, negative = growth inhibition, usual class: inhibitors; 420,000 compounds, 15% hits; also: potency is read from the fitted curve at half-maximal effect; % is scaled to controls: 0 for no effect and ±100 for the full control effect; nearly all actives have a fitted effect of over 55% in size
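Readout: luminescence from CellTiter-Glo after 30 min in the dark at RT. Cells: DT40 Tdp1-/- with stable hTDP1, 400/well. Exposure: compounds alone, ≥48 hr, 37 °C.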
IL-1B inflam inh: blocks inflammasome-driven IL-1 beta release. 360,000 compounds, 4.7% hits. activity change, % at 57.5 µM. THP-1 LPS/ATP IL-1B secretion, AlphaLISA, 16 h; stronger effect = lower value; in the data active = activity change below about -50%; inconclusive = mostly about -30% to -49%; also: % is scaled to controls: 0 for no effect and ±100 for the full control effect
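THP-1 cells pretreated 1 hr with compounds (up to 57.5 uM final), then stimulated with LPS (250 ng/mL final) plus ATP (1.25 mM final); secreted IL-1B measured by AlphaLISA after 16 hr, decreased signal indicating inhibition.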
DRD3 antagonist: antagonists of human D3 dopamine receptor; max response, negative = inhibition, %; D3R cells, DiscoveRx beta-arrestin luminescence, antagonist mode; stronger effect = lower value; P35462; 360,000 compounds, 2.5% hits; in the data active = max response below about -50%; inconclusive = no clear call, values can overlap the other calls; also: % is scaled to controls: 0 for no effect and ±100 for the full control effect
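Cells plated overnight at 1500 cells/well, then exposed to library compounds with dopamine controls for 90 minutes at 37 degrees C. DiscoveRx reagent added for 30–60 minutes at room temperature; luminescence read, quantitative HTS format.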
* = called active by the depositor; ? = inconclusive; · = no result shown. Unless noted, calls follow the shape of the dose curve; as a rule, active = well fitted inhibition curve with a large enough effect; inconclusive = small, poorly fitted or top-dose-only effect; inactive = flat fitted curve, though single readings scatter.

SMILES	ClpP mod	D3 ag	TDP1 cell CPT	TDP1 cell noCPT	IL-1B inflam inh	DRD3 antagonist
Cc1ccc(-c2nc3ccc(C)cn3c2Cc2ccsc2)cc1	4%	11	?	15µM*	-29	54
CC1(C)CC(C)(O)N(Cc2ccccc2)C(=S)N1 (stereo not drawn)	0%	1	1%	-12%	-15	16
N#C/C(=C/c1cccn1-c1cccc(C(=O)O)c1)c1ccc(F)cc1	1%	3	5%	24%	-7	13
Cc1ccc(CSc2nc3ccc(NC(=O)C(C)C)cc3s2)cc1	-3%	-3	-17%	?	·	·
Cc1ccc(NC(=O)c2cc3c(Cl)nc4ccc(C)cc4c3s2)c(Cl)c1	5%	6	0%	?	·	·
CN(C)S(=O)(=O)c1cccc(NC(=O)c2ccc(COc3ccccc3)cc2)c1	·	-5	18µM*	6.5µM*	-73*	37

Screening data deposited in PubChem BioAssay by National Center for Advancing Translational Sciences (NCATS).
